Our source for the inhibition values is ChEMBL document CHEMBL1961873, “Compounds: GSK PKIS; Assays: Nanosyn kinase panel” (2012).

Usually inhibition stands for the relative decrease from the control value, in per cent.

Experiment [1] addresses Protein kinase C gamma type (Homo sapiens) (UniProt P05129). Conditions: at 1 µM.
In experiment [2] the target is T1, Protein kinase C iota type (Homo sapiens) (UniProt P41743).
T1 sequence (whole entry): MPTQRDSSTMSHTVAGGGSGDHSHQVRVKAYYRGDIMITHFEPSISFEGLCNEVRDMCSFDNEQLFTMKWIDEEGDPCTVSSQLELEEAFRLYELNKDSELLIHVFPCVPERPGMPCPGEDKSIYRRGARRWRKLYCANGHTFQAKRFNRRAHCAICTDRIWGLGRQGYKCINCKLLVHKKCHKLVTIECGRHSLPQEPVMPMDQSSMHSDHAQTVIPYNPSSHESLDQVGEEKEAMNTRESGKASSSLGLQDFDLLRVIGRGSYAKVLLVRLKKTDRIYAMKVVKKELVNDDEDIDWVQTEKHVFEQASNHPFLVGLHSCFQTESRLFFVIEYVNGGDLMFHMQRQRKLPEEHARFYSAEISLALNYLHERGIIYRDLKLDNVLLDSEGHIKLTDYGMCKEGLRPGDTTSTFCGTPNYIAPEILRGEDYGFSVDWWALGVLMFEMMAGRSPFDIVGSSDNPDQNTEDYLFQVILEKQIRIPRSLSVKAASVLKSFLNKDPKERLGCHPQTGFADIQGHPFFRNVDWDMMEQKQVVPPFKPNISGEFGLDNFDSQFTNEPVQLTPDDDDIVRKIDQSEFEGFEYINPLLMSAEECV
The settings on record: at 0.1 µM.

The target in experiment [3] is T1, Protein kinase C iota type (Homo sapiens). Conditions: at 1 µM.
Experiment [4] has as its target Protein kinase C theta type (Homo sapiens) (UniProt Q04759). Conditions: at 0.1 µM.
For experiment [5] the target is unchanged. Conditions: at 1 µM.
The target of experiment [6] is Protein kinase C beta type (Homo sapiens) (UniProt P05771). The settings on record: at 0.1 µM.
The target is the same in experiment [7]. The settings on record: at 1 µM.
For experiment [8], the target named is T2, Serine/threonine-protein kinase D1 (Homo sapiens) (UniProt Q15139).
T2 sequence (whole entry): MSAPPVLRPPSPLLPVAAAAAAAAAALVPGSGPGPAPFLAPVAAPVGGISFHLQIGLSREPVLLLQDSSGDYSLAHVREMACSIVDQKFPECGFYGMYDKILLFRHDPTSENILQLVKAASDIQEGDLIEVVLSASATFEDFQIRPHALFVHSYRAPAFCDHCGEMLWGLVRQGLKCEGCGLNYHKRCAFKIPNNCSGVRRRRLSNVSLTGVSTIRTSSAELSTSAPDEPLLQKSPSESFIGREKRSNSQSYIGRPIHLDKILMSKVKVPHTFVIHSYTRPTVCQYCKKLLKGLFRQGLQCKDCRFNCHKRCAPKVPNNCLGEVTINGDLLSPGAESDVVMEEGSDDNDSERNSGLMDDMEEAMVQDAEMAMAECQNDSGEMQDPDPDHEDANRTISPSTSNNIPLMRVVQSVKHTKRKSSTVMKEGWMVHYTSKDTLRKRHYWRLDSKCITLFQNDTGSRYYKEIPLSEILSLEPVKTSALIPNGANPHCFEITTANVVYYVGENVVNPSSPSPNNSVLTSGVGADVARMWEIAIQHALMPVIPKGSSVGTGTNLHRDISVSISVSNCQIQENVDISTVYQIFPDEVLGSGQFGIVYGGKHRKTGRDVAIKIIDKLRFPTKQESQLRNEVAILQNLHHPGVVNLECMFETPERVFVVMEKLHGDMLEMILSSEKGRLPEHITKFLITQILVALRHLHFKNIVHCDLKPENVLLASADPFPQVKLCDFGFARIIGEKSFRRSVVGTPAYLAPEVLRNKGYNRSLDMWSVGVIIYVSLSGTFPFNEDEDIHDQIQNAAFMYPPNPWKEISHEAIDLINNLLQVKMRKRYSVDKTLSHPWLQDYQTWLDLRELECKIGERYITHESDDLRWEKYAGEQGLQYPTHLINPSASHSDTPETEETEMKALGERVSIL
Conditions: at 0.1 µM.

For experiment [9], the target named is T2, Serine/threonine-protein kinase D1 (Homo sapiens). Conditions: at 1 µM.
Experiment [10] concerns the target T3, Serine/threonine-protein kinase D2 (Homo sapiens) (UniProt Q9BZL6).
T3 sequence (whole entry): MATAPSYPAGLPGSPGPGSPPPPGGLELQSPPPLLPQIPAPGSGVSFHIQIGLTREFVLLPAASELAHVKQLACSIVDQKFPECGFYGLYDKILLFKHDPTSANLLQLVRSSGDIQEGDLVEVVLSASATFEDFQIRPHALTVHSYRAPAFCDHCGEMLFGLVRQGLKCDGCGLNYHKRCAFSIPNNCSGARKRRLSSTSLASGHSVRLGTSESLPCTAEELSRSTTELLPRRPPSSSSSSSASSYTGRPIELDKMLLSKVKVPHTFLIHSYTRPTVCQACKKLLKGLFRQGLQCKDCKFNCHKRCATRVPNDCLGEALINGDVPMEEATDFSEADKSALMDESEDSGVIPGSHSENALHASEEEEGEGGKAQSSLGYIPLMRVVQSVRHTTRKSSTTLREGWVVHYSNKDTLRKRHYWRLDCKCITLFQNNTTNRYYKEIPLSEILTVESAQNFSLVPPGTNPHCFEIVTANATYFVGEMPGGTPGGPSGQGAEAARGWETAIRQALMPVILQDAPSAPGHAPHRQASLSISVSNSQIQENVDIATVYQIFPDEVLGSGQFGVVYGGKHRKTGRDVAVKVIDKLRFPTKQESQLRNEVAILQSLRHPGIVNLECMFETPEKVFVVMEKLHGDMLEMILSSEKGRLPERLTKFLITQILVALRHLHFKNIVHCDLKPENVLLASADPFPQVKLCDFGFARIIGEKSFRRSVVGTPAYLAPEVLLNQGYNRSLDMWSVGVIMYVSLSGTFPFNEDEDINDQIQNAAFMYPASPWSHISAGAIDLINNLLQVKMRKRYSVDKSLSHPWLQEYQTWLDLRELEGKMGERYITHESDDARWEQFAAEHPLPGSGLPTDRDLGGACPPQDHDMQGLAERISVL
Conditions: at 0.1 µM.

The target of experiment [11] is T3, Serine/threonine-protein kinase D2 (Homo sapiens). The settings on record: at 1 µM.
The target in experiment [12] is T4, Serine/threonine-protein kinase D3 (Homo sapiens) (UniProt O94806).
T4 sequence (whole entry): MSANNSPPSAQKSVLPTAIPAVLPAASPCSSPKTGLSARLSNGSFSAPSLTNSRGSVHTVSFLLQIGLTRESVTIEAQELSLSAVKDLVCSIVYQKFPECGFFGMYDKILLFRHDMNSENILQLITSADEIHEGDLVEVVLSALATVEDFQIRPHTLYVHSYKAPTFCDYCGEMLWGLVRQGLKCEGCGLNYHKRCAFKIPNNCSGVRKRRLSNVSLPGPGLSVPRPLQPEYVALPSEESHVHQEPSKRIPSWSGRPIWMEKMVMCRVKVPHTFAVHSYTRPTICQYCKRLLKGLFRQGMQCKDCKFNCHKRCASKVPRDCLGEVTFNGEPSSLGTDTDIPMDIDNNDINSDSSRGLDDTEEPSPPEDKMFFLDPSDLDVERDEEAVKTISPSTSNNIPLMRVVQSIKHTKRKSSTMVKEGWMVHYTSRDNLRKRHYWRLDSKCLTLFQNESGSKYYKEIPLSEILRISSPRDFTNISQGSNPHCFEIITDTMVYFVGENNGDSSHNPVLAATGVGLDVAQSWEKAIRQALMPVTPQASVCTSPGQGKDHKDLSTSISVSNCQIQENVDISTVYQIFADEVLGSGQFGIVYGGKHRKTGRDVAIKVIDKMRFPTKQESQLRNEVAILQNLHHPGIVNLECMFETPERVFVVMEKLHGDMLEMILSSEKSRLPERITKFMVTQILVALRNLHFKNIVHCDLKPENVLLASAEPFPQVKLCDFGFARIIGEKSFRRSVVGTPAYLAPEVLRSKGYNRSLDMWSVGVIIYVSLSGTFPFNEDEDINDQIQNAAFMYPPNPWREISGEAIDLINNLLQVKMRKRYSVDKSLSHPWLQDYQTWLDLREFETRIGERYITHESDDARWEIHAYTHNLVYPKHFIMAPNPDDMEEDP
The settings on record: at 0.1 µM.

Experiment [13] concerns the target T4, Serine/threonine-protein kinase D3 (Homo sapiens). Conditions: at 1 µM.
The target of experiment [14] is T5, cGMP-dependent protein kinase 1 (Homo sapiens) (UniProt Q13976).
T5 sequence (whole entry): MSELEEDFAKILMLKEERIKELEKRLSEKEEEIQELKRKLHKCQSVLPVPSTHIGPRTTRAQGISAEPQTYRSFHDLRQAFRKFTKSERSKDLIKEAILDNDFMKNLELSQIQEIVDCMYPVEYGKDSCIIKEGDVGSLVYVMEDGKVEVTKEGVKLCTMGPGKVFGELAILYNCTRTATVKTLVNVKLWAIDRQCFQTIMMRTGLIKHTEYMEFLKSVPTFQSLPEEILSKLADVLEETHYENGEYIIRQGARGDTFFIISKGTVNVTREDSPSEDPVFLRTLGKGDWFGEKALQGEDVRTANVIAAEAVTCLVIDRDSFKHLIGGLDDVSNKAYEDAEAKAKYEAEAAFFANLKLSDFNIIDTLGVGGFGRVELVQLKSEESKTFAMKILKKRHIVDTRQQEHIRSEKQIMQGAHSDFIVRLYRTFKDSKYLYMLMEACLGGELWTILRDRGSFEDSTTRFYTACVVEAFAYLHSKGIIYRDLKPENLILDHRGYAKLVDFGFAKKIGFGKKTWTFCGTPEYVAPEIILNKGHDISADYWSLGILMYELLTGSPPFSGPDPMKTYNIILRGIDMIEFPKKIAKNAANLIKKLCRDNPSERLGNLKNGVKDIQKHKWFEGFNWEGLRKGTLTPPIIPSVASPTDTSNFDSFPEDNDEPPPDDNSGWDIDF
The settings on record: at 0.1 µM.

Experiment [15] deals with T5, cGMP-dependent protein kinase 1 (Homo sapiens). Conditions: at 1 µM.
Experiment [16] addresses T6, cGMP-dependent protein kinase 2 (Homo sapiens) (UniProt Q13237).
T6 sequence (whole entry): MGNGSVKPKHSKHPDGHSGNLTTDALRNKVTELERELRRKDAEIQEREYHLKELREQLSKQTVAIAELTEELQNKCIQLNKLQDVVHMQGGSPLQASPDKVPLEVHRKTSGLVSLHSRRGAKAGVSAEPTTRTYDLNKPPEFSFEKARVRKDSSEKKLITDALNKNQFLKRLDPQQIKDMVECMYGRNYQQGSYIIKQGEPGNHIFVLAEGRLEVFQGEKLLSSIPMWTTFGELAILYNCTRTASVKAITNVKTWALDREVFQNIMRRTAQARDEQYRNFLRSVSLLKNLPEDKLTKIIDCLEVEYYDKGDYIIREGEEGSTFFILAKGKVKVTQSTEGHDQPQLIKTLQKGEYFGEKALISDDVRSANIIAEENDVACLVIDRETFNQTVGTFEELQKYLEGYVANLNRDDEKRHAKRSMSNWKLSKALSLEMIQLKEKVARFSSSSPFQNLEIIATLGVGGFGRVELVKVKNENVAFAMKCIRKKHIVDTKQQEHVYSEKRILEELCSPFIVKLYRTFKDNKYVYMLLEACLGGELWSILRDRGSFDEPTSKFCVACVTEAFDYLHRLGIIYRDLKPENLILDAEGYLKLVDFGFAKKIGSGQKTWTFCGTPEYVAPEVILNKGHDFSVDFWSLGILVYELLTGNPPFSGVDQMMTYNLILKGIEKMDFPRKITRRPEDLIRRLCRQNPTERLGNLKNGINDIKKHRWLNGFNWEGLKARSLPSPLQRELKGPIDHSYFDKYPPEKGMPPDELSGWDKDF
The settings on record: at 0.1 µM.

Experiment [17] deals with T6, cGMP-dependent protein kinase 2 (Homo sapiens). The settings on record: at 1 µM.
Experiment [18] has as its target T7, cAMP-dependent protein kinase catalytic subunit PRKX (Homo sapiens) (UniProt P51817).
T7 sequence (whole entry): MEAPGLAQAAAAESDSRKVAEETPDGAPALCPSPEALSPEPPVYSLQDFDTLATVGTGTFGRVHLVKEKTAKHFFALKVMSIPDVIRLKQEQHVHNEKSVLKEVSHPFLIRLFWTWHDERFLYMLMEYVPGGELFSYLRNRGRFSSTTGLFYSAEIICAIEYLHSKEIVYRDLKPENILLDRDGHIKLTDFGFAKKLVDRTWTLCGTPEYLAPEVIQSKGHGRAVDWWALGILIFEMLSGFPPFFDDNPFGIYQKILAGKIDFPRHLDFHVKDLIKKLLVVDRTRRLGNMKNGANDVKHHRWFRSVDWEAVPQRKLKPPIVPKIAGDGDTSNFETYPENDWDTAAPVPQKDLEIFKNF
The settings on record: at 0.1 µM.

Experiment [19] concerns the target T7, cAMP-dependent protein kinase catalytic subunit PRKX (Homo sapiens). Conditions: at 1 µM.
The target in experiment [20] is Rho-associated protein kinase 1 (Homo sapiens) (UniProt Q13464). The settings on record: at 0.1 µM.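 Also: values are mean percent inhibition of ROCK1.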
Chain of Rho-associated protein kinase 1 (Homo sapiens) (Q13464 2-1354 limits assumed): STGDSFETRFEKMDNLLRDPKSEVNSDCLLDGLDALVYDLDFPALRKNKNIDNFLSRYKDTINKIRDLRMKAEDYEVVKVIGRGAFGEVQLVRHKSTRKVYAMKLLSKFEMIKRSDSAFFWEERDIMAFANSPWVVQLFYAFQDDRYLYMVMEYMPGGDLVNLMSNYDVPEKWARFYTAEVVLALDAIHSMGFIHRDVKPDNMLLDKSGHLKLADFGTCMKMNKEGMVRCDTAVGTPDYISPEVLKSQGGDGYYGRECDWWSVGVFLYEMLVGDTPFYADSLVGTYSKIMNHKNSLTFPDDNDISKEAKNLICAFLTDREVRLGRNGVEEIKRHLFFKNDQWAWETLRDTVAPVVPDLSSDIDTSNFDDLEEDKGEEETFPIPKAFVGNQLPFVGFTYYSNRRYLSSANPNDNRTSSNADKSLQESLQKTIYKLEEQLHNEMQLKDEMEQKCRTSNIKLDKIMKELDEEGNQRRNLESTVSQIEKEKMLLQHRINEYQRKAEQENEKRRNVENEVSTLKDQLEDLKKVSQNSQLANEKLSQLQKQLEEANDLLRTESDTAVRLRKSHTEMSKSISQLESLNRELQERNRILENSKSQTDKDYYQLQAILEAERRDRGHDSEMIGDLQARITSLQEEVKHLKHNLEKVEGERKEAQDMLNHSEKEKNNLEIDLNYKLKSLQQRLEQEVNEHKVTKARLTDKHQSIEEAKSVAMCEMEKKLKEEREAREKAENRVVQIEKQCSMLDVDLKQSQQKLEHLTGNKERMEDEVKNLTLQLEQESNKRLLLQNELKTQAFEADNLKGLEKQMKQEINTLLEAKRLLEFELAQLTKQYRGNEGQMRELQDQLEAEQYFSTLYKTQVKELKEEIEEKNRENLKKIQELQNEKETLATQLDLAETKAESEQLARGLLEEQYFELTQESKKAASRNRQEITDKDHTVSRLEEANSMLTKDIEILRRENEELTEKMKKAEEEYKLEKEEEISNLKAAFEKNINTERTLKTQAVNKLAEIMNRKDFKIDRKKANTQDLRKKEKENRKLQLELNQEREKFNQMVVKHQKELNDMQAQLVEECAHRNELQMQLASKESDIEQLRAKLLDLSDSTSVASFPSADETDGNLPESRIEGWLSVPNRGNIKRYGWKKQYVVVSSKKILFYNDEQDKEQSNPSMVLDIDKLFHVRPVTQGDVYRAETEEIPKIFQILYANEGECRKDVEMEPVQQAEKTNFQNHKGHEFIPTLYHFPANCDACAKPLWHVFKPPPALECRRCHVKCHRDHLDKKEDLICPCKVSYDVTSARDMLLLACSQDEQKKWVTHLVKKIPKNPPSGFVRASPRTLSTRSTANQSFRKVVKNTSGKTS

Chain of Protein kinase C theta type (Homo sapiens) (Q04759 whole entry, looked up): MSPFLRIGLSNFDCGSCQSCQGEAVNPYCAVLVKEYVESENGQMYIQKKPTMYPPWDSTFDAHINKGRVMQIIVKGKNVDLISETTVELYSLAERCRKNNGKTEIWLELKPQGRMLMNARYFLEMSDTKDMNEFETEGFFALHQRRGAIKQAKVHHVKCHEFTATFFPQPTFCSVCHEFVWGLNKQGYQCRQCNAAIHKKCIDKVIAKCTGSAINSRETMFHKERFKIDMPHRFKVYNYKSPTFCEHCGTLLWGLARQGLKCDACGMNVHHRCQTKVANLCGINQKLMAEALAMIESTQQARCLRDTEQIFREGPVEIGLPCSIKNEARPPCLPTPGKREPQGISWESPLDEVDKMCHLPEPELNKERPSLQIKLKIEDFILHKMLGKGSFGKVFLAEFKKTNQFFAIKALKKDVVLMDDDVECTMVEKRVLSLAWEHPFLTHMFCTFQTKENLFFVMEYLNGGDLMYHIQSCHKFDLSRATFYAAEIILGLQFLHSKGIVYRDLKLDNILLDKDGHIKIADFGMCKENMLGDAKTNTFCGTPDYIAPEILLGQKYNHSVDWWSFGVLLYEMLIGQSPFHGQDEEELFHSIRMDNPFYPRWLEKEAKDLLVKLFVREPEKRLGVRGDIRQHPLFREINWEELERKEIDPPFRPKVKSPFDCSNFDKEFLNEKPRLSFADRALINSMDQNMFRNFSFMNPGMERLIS
Chain of Protein kinase C beta type (Homo sapiens) (P05771 2-671 limits assumed): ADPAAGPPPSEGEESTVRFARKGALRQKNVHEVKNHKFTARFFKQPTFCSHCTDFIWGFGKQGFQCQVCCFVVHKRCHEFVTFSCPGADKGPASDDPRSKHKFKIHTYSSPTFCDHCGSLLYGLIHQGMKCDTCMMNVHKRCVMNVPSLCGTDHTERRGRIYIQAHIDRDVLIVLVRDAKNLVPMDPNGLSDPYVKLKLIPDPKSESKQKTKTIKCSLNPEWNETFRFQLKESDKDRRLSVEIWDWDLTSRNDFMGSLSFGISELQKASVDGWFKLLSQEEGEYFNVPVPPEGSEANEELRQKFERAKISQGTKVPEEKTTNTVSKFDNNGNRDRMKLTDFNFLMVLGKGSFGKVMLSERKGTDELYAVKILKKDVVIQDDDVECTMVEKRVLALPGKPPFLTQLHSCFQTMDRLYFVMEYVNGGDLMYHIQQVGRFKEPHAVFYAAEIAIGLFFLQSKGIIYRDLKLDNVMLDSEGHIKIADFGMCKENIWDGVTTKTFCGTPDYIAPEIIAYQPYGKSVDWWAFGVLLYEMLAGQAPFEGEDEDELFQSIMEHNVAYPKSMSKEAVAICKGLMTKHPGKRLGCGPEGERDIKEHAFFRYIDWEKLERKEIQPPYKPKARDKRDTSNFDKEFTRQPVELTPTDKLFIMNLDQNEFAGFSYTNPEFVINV

For the compound `CS(=O)(=O)CCNCc1ccc(-c2ccc3ncnc(Nc4ccc(OCc5ccccc5)c(Br)c4)c3c2)o1`, the inhibition was -0.13% in experiment [1]; 2.91% in experiment [2]; 2.72% in [3]; 2.31% in experiment [4]; 2.41% in [5]; 0.97% in [6]. The inhibition in experiment [7] was 1.27%; in experiment [8], 0.19%; in [9], -0.25%; in experiment [10], 0.64%; in [11] it was -2.34%; in [12], -0.06%. The inhibition was -0.73% in experiment [13]; 3.47% in [14]; 0.89% in experiment [15]; 2.31% in experiment [16]; 1.31% in experiment [17]; 2.17% in experiment [18]. Besides, the results for the inhibition in experiment [19] and in [20] were 2.64% and 1.36%, respectively.
Turning to `CN1CCN(CCCNc2nc3ccc(Oc4ccc(NC(=O)Nc5cc(C(F)(F)F)ccc5F)cc4)cc3[nH]2)CC1`, the inhibition is 2.83% in experiment [1]; 1.14% in experiment [2]; 1.05% in experiment [3]; -0.2% in experiment [4]; -0.32% in experiment [5]; 2.09% in [6]. For the same compound, the inhibition in experiment [7] is 2.68%; in experiment [8], -0.88%; in [9] it was -1.77%; in experiment [10] it was -2.52%; in [11], -0.73%; in experiment [12] it was -2.59%. In addition, the inhibition in [13] is -1.97%; in experiment [14], 3.15%; in [15], 3.23%; in experiment [16] it was 3.62%; in experiment [17] it was 2.7%; in [18], 2.54%. Further, the inhibition worked out at 1.08% in experiment [19] and 1.94% in experiment [20].
